Source: PubChem (National Center for Advancing Translational Sciences (NCATS))
Tb PYK inh: T. brucei pyruvate kinase inhibition; actives 0.12% (n = 410,000); Potency, µM (doses to about 76.8 µM), usual class: inhibitors; Q57TT1; TbPYK enzyme, Kinase-Glo Plus ATP luminescence, 45 min; note: nearly all actives have a fitted effect of over 50% in size
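Activity of T. brucei pyruvate kinase was followed by Kinase-Glo Plus luminescence after the enzyme reacted 45 min at room temperature with 130 uM ADP (final) and substrate. Test compounds were added before ADP at multiple concentrations.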
RE007 growth inh: less growth of the S. pombe RE007 Vpr strain; S. pombe RE007 Vpr strain, BacTiter-Glo ATP luminescence, 24 h; Potency, µM (series often up to 92.2 µM), usual class: inhibitors; actives 0.21% (n = 360,000); AID 651644; active = well fitted falling curve with a large enough effect; inconclusive = small, poorly fitted or top-dose-only effect; inactive = no such curve, though single readings can be large or run the other way; note: nearly all actives have a fitted effect of over 50% in size
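Fission yeast strain RE007, carrying one chromosomally integrated HIV-1 vpr copy, was seeded at OD 0.01 in PMG+AL medium with 23 nL pinned compound. After 24 h at 30 °C and 99% humidity, viability was read by BacTiter-Glo luminescence.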
Sm TGR block: blocks Schistosoma mansoni thioredoxin glutathione reductase; purified TGR, DTNB reduction, TNB absorbance 405 nm; actives 3% (n = 360,000); Potency, µM (top dose mostly 114 µM), hits mostly inhibitors; note: nearly all actives have a fitted effect of over 60% in size
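First, TGR (20 nM dispensed) and NADPH were mixed with compound. Second, a 15 min room-temperature incubation followed. Third, further NADPH and then DTNB were added to start the reaction. Finally, TNB absorbance was monitored kinetically.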
LmPK inh: LmPK (Leishmania mexicana) enzyme inhibition; purified LmPK, Kinase-Glo ATP luminescence, 1 h; Potency, µM (doses to about 57.5 µM), most hits filed as inhibitors; actives 0.37% (n = 290,000); AID 1721
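Pyruvate kinase activity monitored as ATP production (luciferase luminescence). Conditions: 0.1 nM enzyme, 0.5 mM PEP, 0.1 mM ADP, 1 h, RT; normalized against uninhibited and no-enzyme wells.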
Giardia FBPA inh: Giardia lamblia aldolase inhibition. purified Giardia FBPA. Potency, µM (highest dose often 59.6 µM), actives largely listed as inhibitors. AID 2451. A8B2U2. actives 0.71% (n = 290,000); note: nearly all actives have a fitted effect of over 55% in size
Target sequence (A8B2U2 whole entry, looked up): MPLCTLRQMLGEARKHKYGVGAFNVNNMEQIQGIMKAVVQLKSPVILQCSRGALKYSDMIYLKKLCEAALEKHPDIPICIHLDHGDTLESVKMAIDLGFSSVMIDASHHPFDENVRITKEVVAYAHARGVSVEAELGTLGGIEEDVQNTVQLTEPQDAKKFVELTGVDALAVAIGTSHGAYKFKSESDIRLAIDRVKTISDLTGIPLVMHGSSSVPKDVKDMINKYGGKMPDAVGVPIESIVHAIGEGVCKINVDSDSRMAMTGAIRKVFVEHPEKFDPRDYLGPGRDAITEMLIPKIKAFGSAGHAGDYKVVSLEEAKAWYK
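Giardia FBPA (40 nM reagent) was preincubated 10 min at RT with compound (up to 57.5 uM final), then substrate plus GAPDH/TPI/NAD/arsenate coupling system with diaphorase/resazurin was added; resorufin fluorescence (525/598 nm) was read after 20 min.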
Numbers stand for hits; 0 = inactive; ? = inconclusive; - = no result given; [ ] = dose if it differs, or a comment. An excerpt weighted towards active compounds, which were near 3.3% of everything screened. Unless noted, calls come from the whole dose curve; as a rule, active = well fitted curve in the direction sought with a large enough effect; inconclusive = small, poorly fitted or top-dose-only effect, or another doubt; inactive = no such curve, though single readings can be large; an effect the other way counts as inactive or inconclusive.

SMILES | Tb PYK inh | RE007 growth inh | Sm TGR block | LmPK inh | Giardia FBPA inh
Cn1cc(C(F)(F)F)nc1-c1ccc(OC[C@@H](O)CNCCOc2ccc(O)c(C(N)=O)c2)cc1 | - | - | - | - | 0
O=C(Cn1nc(Cl)nc1Cl)c1ccc(F)cc1 | 0 | 0 | 0 | 0 | 0
Cc1cccc(-n2nnnc2S(C)(=O)=O)c1 | 0 | - | 2.51µM | - | -
O=C(Nc1ccc(Cl)cc1N1CCOCC1)C1CC1 | 0 | 0 | 0 | 0 | -
COc1cc(/C=N/N2CCN(Cc3ccccc3)CC2)cc(OC)c1OC(C)=O | 0 | 0 | 0 | 0 | 0
CN(C)S(=O)(=O)c1ccc(C(=O)Oc2cc(=O)[nH]c3ccccc23)cc1 | 0 | 0 | 20µM | 0 | 0
CC(C)c1ccc(/C=N/NC(=O)c2ccccn2)cc1 | 0 | 0 | 0 | 14µM | 0
CC1=NN(C(N)=S)C(=O)C1N=Nc1ccccc1Cl (stereo unspecified) | 0 | ? | 0 | 0 | 0
NN/C(=C\[N+](=O)[O-])Nc1ccccc1 | 0 | 0 | 22.4µM | 0 | 0
O=C(CNCc1cccs1)Nc1ccc(S(=O)(=O)N2CCCCC2)cc1 | 0 | 0 | 0 | 0 | ?
CN(C)c1ccc(/C=C(\C#N)c2ccccn2)cc1 | ? | ? | 0 | 10µM | 0
COc1ccc(OC)c(NC(=O)c2c(NCc3sccc3C)sc3c2CCCCC3)c1 | ? | - | 20µM | - | -
CC(=O)Nc1cnc(NC(=O)c2cccc(F)c2)cc1C | 0 | 0 | 0 | 0 | 0
Cc1ccc(NC2=C(Cl)C(=O)OC2OC(=O)c2ccco2)cc1 (stereo unspecified) | 0 | 0 | 14µM | 0 | 0
Cc1ccc(N(NC(=O)C(O)(c2ccccc2)c2ccccc2)C(=O)CCl)cc1 | 0 | 0 | 6.3µM | 0 | 0
Cc1ccc(S(=O)(=O)N2CCC(C(=O)NNC(=O)C3CC3)CC2)cc1Cl | 0 | 0 | 0 | 0 | 0
CCN(CC)C(=O)Cn1cc(SCC(=O)NCc2ccco2)c2ccccc21 | 0 | 0 | 0 | 0 | 0
S=c1[nH]nc(COc2ccccc2)n1Cc1ccccc1 | ? | 0 | ? | 0 | 0
CCc1ccc(-n2c(CCC(=O)O)ccc2-c2cccs2)cc1 | 0 | - | 3.55µM | - | -
O=C(CCc1ccccc1)NCc1ccncc1 | 0 | 0 | 0 | 0 | 0
Oc1cccc(/C=N/Nc2nn3cnnc3c3ccccc23)c1 | 0 | 0 | 0 | 14µM | 0
C=CC#CC[N+]1(CC#Cc2ccccc2)CCOCC1 | 0 | 0 | 39.8µM | 0 | 0
CCN(CCCNC(=O)c1cc2c(Cl)nc3ccccc3c2s1)Cc1ccccc1 | 0 | - | 89µM | - | -
Cc1cccc(C2c3[nH]c4ccccc4c3CCN2Cc2cccn2-c2ncccn2)c1 (stereo unspecified) | 0 | 0 | - | 0 | 0
O=c1cc(O)n(-c2ccccc2)c(=S)[nH]1 | ? | 0 | 2µM | 0 | 0
SMILES | Tb PYK inh | RE007 growth inh | Sm TGR block | LmPK inh | Giardia FBPA inh
COCC(=O)N(CCc1ccccc1)Cc1cc2cc(C)ccc2nc1Cl | 0 | 0 | 40µM | 0 | 0
Cc1[nH]c2ccccc2c1/C=N/NC(N)=S | 0 | 0 | 0 | 0 | 0
COC(=O)c1cc(OC)c(OC)cc1NC(=O)c1ccco1 | 0 | 0 | 0 | 0 | 0
Cc1ccc(CCC(=O)Nc2nccs2)o1 | 0 | 0 | 45µM | 0 | 0
O=C(Cn1cc(S(=O)(=O)N2CCCC2)c(S(=O)(=O)N2CCCC2)c1)Nc1ccccc1 | 0 | - | 0 | - | -
CCCNC(=O)C1(C)CCCN(C(=O)c2ccc(F)cc2Cl)C1 (stereo unspecified) | 0 | 0[18.4 µM] | - | - | -
O=c1c2ccccc2sn1-c1ccc(S(=O)(=O)N2CCCCC2)cc1 | ? | 0 | - | - | -
CC1CN(c2ccccc2)c2nc3c(c(=O)[nH]c(=O)n3C)n2C1 (stereo unspecified) | 0 | 0 | 89µM | 0 | 0
C=CCc1ccccc1OCC(O)CN1CCN(C(=O)OCC)CC1 (stereo unspecified) | 0 | 0 | 40µM | 0 | 0[12.9 µM]
CCOC(=O)c1ccc(NC(=O)CC2OCCN(CC)C2=O)cc1 (stereo unspecified) | 0 | 4.47µM | 25.1µM | 0 | 0
Cc1nc(NC(=S)NC(=O)c2cccs2)ccc1Br | 0 | 0 | 0 | 0 | 0
O=C(Nc1ccccc1)c1cc2ccccc2o1 | 0 | ? | 0 | 14.1µM | 0
N#Cc1c(SCC(=O)Nc2nncs2)sc2c(O)cc(=O)[nH]c12 | 0 | 0 | 35µM | 0 | ?
COc1cc(CNCC(C)C)c(Br)cc1OCC(=O)NCc1ccccc1 | 0 | 0 | 28µM | 0 | 0
O=C(COC(=O)C1CC(=O)N(Cc2ccco2)C1)c1ccc(OC(=O)c2ccccc2)cc1 (stereo unspecified) | 0 | 0 | 25.1µM | 0 | 0
CCOC(=O)c1sc2nc(CC(=O)OC)nc(NCc3ccco3)c2c1C | 0 | 0 | 45µM | 0 | 0
Cc1ccc(/C=C/C(=O)N(Cc2cccs2)C2CCS(=O)(=O)C2)cc1 (stereo unspecified) | 0 | 0 | 0 | 0 | 0
COc1ccc(Cl)cc1NC(=O)c1c(NCc2cccs2)sc2c1CCC(C)C2 (stereo unspecified) | 0 | - | 0 | - | -
C=CCn1c(SCC(=O)NCc2ccco2)nnc1C1CCCCC1 | 0 | 0 | 0 | - | -
O=C(CN1CCCCC1)Nc1ccccc1-c1ccccc1 | 0 | 0 | 0 | 0 | 0
Cc1ccc(S(=O)(=O)CC(CN2CCOCC2)N2CCOCC2)cc1 (stereo unspecified) | 0 | 0 | - | 0 | 0
CC1CC(C)CN(c2oc(-c3ccccc3F)nc2C#N)C1 (stereo unspecified) | 0 | 0 | 0 | 0 | 0
O=C(O)CCn1cc(C=C2C(=O)NC(=S)NC2=O)c(-c2cccc(Cl)c2)n1 | 11µM | 0 | 32µM | 0 | 0
CCN1C(Nc2ccccc2)=NC[C@@H]1Cc1ccccc1 | 0 | 0 | 25µM | 0 | 0
COc1cccc(-c2nc(CS(=O)CC(=O)NCCCOC(C)C)c(C)o2)c1 (stereo unspecified) | 0 | 0 | 25µM | 0 | 0
SMILES | Tb PYK inh | RE007 growth inh | Sm TGR block | LmPK inh | Giardia FBPA inh
CC(C)c1nnc(NC(=O)c2nc(S(=O)(=O)Cc3ccc(F)cc3)ncc2Cl)s1 | 0 | 0 | 25.1µM | 0 | -
CC1(C)CC(CC(=O)Nc2ccccn2)C(=O)O1 (stereo unspecified) | 0 | 0 | 0 | 0 | 0
COc1ccc(C(=O)O)cc1N1C(=O)Nc2ccccc2N1O | 0 | 0 | 0 | 0 | 0
O=[N+]([O-])c1ccc(Cl)c(-c2ccc(/C=N/c3c(-c4ccco4)nc4ccccn34)o2)c1 | 0 | 0 | 0 | 0 | 0
COc1ccc2oc(-c3ccco3)cc(=O)c2c1 | 0 | 0 | 0 | ? | 0
COc1cccc(-c2nc(CS(=O)CC(=O)NCCc3ccccc3)c(C)o2)c1 (stereo unspecified) | 0 | 0 | 20µM | 0 | -
COC(=O)C1(Cc2ccc(O)cc2)OC(=O)C(O)=C1c1ccc(O)cc1 (stereo unspecified) | 0 | 0 | 15.8µM | 0 | 0
CN(C(=O)COC(=O)c1cc2c(s1)CCCCC2)c1ccccc1 | 0 | 0 | 0 | - | -
